Data reported in PubChem BioAssay (EPA / NIEHS).
Activity calls are given as the source filed them. The calls were made as follows: active = hit-call score of the fitted dose curve at least 0.9, where 1 is the maximum; inactive = score below 0.9.

Experiment: ATG_E_Box_CIS: Attagene CIS-FACTORIAL HepG2 Assay for human Enhancer Box (E-box) (AID 2282936)
Conditions: HepG2 E-box cis-reporter transcription, actives raise or lower the signal
Method: ATG_CIS is a cell-based, multiplexed-readout assay that uses HepG2, a human liver cell line, with measurements taken at 24 hours after chemical dosing in a 24-well plate.ATG_E_Box_CIS is one of 52 assay component(s) measured or calculated from the ATG_CIS assay. It is designed to make measurements of mRNA induction, a form of inducible reporter, as detected with fluorescence intensity signals by Reverse transcription polymerase chain reaction (RT-PCR) and Capillary electrophoresis technology.Data from the assay component ATG_E_Box_CIS was analyzed into 1 assay endpoint. This assay endpoint, ATG_E_Box_CIS, was analyzed with bidirectional fitting relative to DMSO as the negative control and baseline of activity. Using a type of inducible reporter, measures of mRNA for gain or loss-of-signal activity can be used to understand the reporter gene at the transcription factor-level as they relate to the gene USF1. Furthermore, this assay endpoint can be referred to as a primary readout, because this assay has produced multiple assay endpoints where this one serves a reporter gene function. To generalize the intended target to other relatable targets, this assay endpoint is annotated to the dna binding intended target family, where the subfamily is basic helix-loop-helix protein.
Human liver HepG2 cells are transiently transfected with multiple reporter transcription units (MRTUs) in 6-well plates using FuGene 6 reagent (Roche; 3 ml FuGene/1 mg DNA). The MRTU constructs are regulated by a cis-regulating element (promoter). […] A major difference between the CIS and TRANS system is that in CIS activities of endogenous TFs are measured, whereas the TRANS assay evaluates changes in activities of exogenous, chimeric NR-Gal4 proteins. […] At the end of 24 hour incubation, total RNA was isolated using TriZol reagent (Invitrogen). The isolated RNA is then reverse-transcribed using oligo(dT) primer and Mo-MLV reverse transcriptase (Invitrogen) with DNAse I (Ambion) treatment for 30 min. The one-tenth of the produced cDNA was amplified by PCR using Taq DNA polymerase (Invitrogen) and two reporter sequence-specific primers. The PCR products were fluorescently labeled by primer extension with 6-arboxyfluorescein (6-FAM) 5'-labeled reporter sequence-specific primer (2 min at 95 C, 20 s at 68 C and 10 min at 72 C) and these products were digested with 5U of HpaI (New England Biolabs) for 2h at 37 C. The fragments were purified using Qiaquick PCR columns (Qiagen), analyzed on an ABI 3130xL genetic analyzer (Applied Biosystems) with peak positions identified by using a set of X-rhodamine (ROX)-labeled MapMarker1000 molecular weight standards (BioVentures). The raw capillary electrophoresis data was processed using Attagraph software (Attagene).

Row | Compound | outcome | AC50
1 | C[As+](C)(C)CC(=O)[O-] | inactive | –
2 | Nc1ccc(N)cc1 | inactive | –
3 | ClCCCCl | inactive | –
4 | C[C@H]1C(=O)O[C@@H]2CCN3CC=C(COC(=O)[C@](C)(O)[C@]1(C)O)[C@H]23 | inactive | –
5 | C=C(C)[C@@H]1CC=C(C=O)CC1 | inactive | –
6 | O=C(Nc1ccc(Br)cc1)c1cc(Br)cc(Br)c1O | inactive | –
7 | COc1ccccc1N | inactive | –
8 | CC1(C)COP(Oc2ccccc2)OC1 | inactive | –
9 | O=NN1CCOCC1 | inactive | –
10 | CC(C)(C1CCC(O)CC1)C1CCC(O)CC1 (stereo not given) | inactive | –
11 | NC(=O)c1ccc(N)nc1 | inactive | –
12 | Oc1cccc(-c2ccccc2)c1 | inactive | –
13 | Clc1cnc(Oc2ccc(Oc3ncc(Cl)cc3Cl)cc2)c(Cl)c1 | inactive | –
14 | CCN(CC)C(=O)C(Cl)=C(C)OP(=O)(OC)OC | inactive | –
15 | CC(C)(C#N)N=NC(C)(C)C#N | inactive | –
16 | OC[C@@H](O)[C@H]1O[C@@H]2O[C@H](C(Cl)(Cl)Cl)O[C@@H]2[C@H]1O | inactive | –
17 | O=C(CCl)Nc1ccccc1 | – | 73.5 µM (active)
18 | O=C(NC(=O)c1c(F)cccc1F)Nc1ccc(Cl)cc1 | inactive | –
19 | Cc1ccc(CCl)cc1 | inactive | –
20 | COP(=S)(OC)Oc1cc(Cl)c(I)cc1Cl | – | 34.7 µM (active)

Row | Compound | outcome | AC50
21 | O=C(NC(=O)c1c(F)cccc1F)Nc1cc(Cl)c(F)c(Cl)c1F | inactive | –
22 | BrCCCCBr | inactive | –
23 | OC[P+](CO)(CO)CO | inactive | –
24 | O=[N+]([O-])c1cccc2ccccc12 | inactive | –
25 | COC(F)(C(F)(F)C(F)(F)F)C(F)(C(F)(F)F)C(F)(F)F (stereo not given) | inactive | –
26 | CC(F)(F)CC(F)(F)F | inactive | –
27 | Cc1cc(Cl)ccc1OCCCC(=O)O | inactive | –
28 | Cc1cccc(C)c1NC(=O)CN1CCCC1=O | inactive | –
29 | ClCCN1CCOCC1 | inactive | –
30 | COCC(=O)N(c1c(C)cccc1C)[C@H](C)C(=O)OC | inactive | –
31 | OCC(c1ccc(Cl)cc1)c1ccc(Cl)cc1 | inactive | –
32 | CC(C)(COCC1CO1)COCC1CO1 (stereo not given) | inactive | –
33 | COc1nn(C(=O)NS(=O)(=O)c2ccccc2OC(F)(F)F)c(=O)n1C | inactive | –
34 | CCOC(=O)Cc1ccccc1 | inactive | –
35 | Fc1cccc(Cl)c1CCl | inactive | –
36 | CC(C)[C@H](C(=O)OC(C#N)c1cccc(Oc2ccccc2)c1)c1ccc(OC(F)F)cc1 (stereo not given in full) | inactive | –
37 | C=CC(Cl)CCl (stereo not given) | inactive | –
38 | Brc1ccc(Oc2c(Br)cc(Br)cc2Br)c(Br)c1 | inactive | –
39 | Nc1ccc(-c2ccccc2)cc1 | inactive | –
40 | C1CCC(C2CCCCC2)CC1 | inactive | –
